Compound activity (PubChem BioAssay)
Most compounds without a hit are left out; they make up all but 4% or so of the library.
Rv3671c inh: inhibitors of M. tuberculosis serine protease Rv3671c. inhibition, % at 5.96 µM. 0.048% of 320,000 active; in the data active = inhibition above about 38%;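 note: extracellular domain of Rv3671c used as enzyme; 0% = enzyme with DMSO and 100% = no enzyme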
RecA intein inh: blocks M. tuberculosis RecA intein splicing. P9WHJ3. cell-free RecA intein splicing, fluorescence. inhibition, % (test concentration not listed). 0.75% of 290,000 active; in the data active = inhibition above about 30%; inconclusive = no clear call, values can overlap the other calls;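 note: 0% = vehicle wells and 100% = reference inhibitor control wells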
GDH-TPI counter-1: GDH-TPI coupled enzyme inhibition counter-screen. 1.2% of 360,000 active. AID 588335. inhibition, % at 4.8 µM. GDH-TPI coupled enzyme counterscreen, NADH absorbance; in the data active = inhibition above about 30%;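 note: 0% = DMSO wells and 100% = wells lacking the enzyme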
Mtb bLac sens: beta-lactam sensitization of Mtb H37Rv | M. tuberculosis H37Rv growth with meropenem, percent inhibition | inhibition, % at 25 µM | 0.27% of 330,000 active | AID 434955; call rule not given here;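 note: growth measured after seven days incubation then overnight dye step; 0% = bacteria only wells and 100% = bacteria with antibiotic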
Mtb UGM inh: blocks M. tuberculosis UGM enzyme; P9WIQ1; purified UGM, fluorescence polarization probe displacement; inhibition, % at 10 µM; 0.06% of 320,000 active; AID 504406; in the data active = inhibition above about 10%, passing the limit was not always enough; inconclusive = no clear call, values can overlap the other calls
Target sequence (P9WIQ1 whole entry, looked up): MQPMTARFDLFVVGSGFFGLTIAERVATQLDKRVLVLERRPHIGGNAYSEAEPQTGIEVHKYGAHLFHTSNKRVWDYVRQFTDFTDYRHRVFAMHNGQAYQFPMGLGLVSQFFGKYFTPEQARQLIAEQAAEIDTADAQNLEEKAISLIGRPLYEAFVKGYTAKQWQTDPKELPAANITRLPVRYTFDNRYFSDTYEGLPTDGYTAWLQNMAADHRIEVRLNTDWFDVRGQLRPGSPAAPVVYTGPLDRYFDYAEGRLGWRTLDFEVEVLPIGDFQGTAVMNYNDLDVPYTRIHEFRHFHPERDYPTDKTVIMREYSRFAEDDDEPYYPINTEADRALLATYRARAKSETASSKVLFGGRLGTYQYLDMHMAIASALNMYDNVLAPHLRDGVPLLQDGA
Mtb FBA inh: inhibits M. tuberculosis FBA enzyme. purified M. tuberculosis FBA, fluorescence read-out. inhibition, % at 1 µM. 2.3% of 360,000 active;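 note: 0% = vehicle and 100% = reference inhibitor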
Mtb FBA confirm: Mtb FBA inhibition, confirmed | purified M. tuberculosis FBA, fluorescence read-out | shares compounds with Mtb FBA inh | inhibition, % at 1 µM | 78% of 5,600 active;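 note: 0% = vehicle wells and 100% = reference inhibitor wells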
GDH-TPI counter-2: inhibits GDH-TPI coupling enzymes, flagging Mtb FBA hits; shares compounds with Mtb FBA inh; GDH-TPI coupled enzyme counterscreen, fluorescence; inhibition, % at 1 µM; 81% of 5,600 active; AID 652141; in the data active = inhibition above about 10%
* = called active by the depositor; ? = inconclusive; . = no result shown; + = active, no number. Cut-off read from the data, not from the text of the source, unless noted: active = inhibition above about 27%; inactive = the rest.

SMILES	Rv3671c inh	RecA intein inh	GDH-TPI counter-1	Mtb bLac sens	Mtb UGM inh	Mtb FBA inh	Mtb FBA confirm	GDH-TPI counter-2
Cc1ccccc1-c1nc(C#N)c(N2CCC(C)CC2)o1	0	15	12	0	-1	48*	51*	46*
CSc1ncnc2c1ncn2CCCNCc1ccccn1	.	.	6	.	.	3	.	.
COc1cc(OCc2ccccc2)c(CC(=O)O)c([N+](=O)[O-])c1	.	.	11	.	.	2	.	.
Cc1cc(=O)oc2c(C)c(OCC(=O)N(C)C)ccc12	6	.	20	-18	1	37*	46*	40*
Cc1cc(-c2ccccc2)nc2oc(C(=O)NN)c(N)c12	7	-63	9	-2	1	39*	55*	44*
CCN1CCN(c2nc3c(C)cccn3c(=O)c2/C=C(\C#N)C(=O)NC)CC1	9	-218	7	0	0	30*	32*	20*
Cc1ccc(-n2nc3ccc(N)cc3n2)c(C)c1	-8	4	20	-3	0	100*	+	+
CCOc1cccc(C(=O)NNC(=O)C2C3C=CC(C3)C2C(=O)O)c1 (centres undefined)	-8	1	-9	-2	3	-3	.	.
O=C(COc1ccc2oc(-c3ccccc3)cc(=O)c2c1)NCc1ccco1	-5	-3	6	1	2	30*	90*	69*
CC(=O)Oc1ccc(C23c4ccccc4C2(OC(C)=O)c2cc(OC(C)=O)ccc23)cc1 (centres undefined)	.	.	6	.	.	71*	98*	85*
COc1ccc(CCCNC(=O)C2(C)Cc3c(-c4ccc(C(N)=O)cc4)ccnc3O2)cc1 (centres undefined)	.	.	10	.	.	5	.	.
Cc1nc(SCC(=O)NC2(C#N)CCCC2)n(CC(C)C)c1C	.	.	7	.	.	-1	.	.
Cc1cc(C)c(C#N)c(N2CCOCC2)n1	3	1	8	-2	2	25	.	.
CCC(C)NC(=O)c1ccc(Cl)c(S(=O)(=O)Nc2ccccc2N2CCOCC2)c1 (centres undefined)	-5	.	-5	2	2	-1	.	.
CCc1ccccc1NC(=O)CNC(=O)c1cc(C2CC2)nc2c1cnn2C(C)C	0	.	5	3	1	37*	+	+
O=S(=O)(Nc1ccc(-c2nc3ccccc3o2)cc1)c1ccccc1	-18	13	43*	1	4	87*	131*	110*
CCN(CC)CCNC(=O)c1cc(-c2ccco2)nc2ccccc12	0	-7	5	-1	-2	82*	152*	129*
Cc1cc(OC(C)C(=O)NCc2ccncc2)c2c3c(c(=O)oc2c1)CCCC3 (centres undefined)	-1	-1	10	18	2	71*	178*	154*
O=C1CS/C(=C/C(=O)c2cccc(Cl)c2)N1	4	3	17	53	1	2	.	.
COc1cccc2[nH]c(C(=O)NCc3ccccc3)cc12	3	-2	1	0	1	68*	74*	73*
O=C(OCC1OC(n2ccc(=O)[nH]c2=O)C2OC12)c1ccccc1 (centres undefined)	.	.	-3	.	.	0	.	.
Cc1ccc(-c2cnc3cccnn23)cc1F	.	.	3	.	.	60*	-5	-5
O=S(=O)(Nc1cccc(-c2cn3cccnc3n2)c1)c1ccccc1	-3	-10	15	-6	0	75*	66*	47*
Cc1cc2nc(-c3ccc(SCc4ccc(C(=O)O)cc4)nc3)[nH]c2cc1C	-19	-4	27	-2	1	58*	-2	-5
O=S(=O)(Nc1ccccc1)C1CCCCC1	.	.	9	.	.	2	.	.
SMILES	Rv3671c inh	RecA intein inh	GDH-TPI counter-1	Mtb bLac sens	Mtb UGM inh	Mtb FBA inh	Mtb FBA confirm	GDH-TPI counter-2
CC1(C)CC(CCNS(=O)(=O)c2ccccc2)(c2ccccc2)CCO1 (centres undefined)	-11	3	5	-5	1	4	.	.
COc1cc2cnc(C3=CCCCC3)cc2cc1OC	1	.	8	53	-1	11	.	.
CC(C)C[C@H]1C(=O)N2CCC[C@H]2[C@]2(O)O[C@](NC(=O)[C@@H]3C=C4c5cccc6[nH]cc(c56)C[C@H]4N(C)C3)(C(C)C)C(=O)N12	-30	.	17	-1	6	13	.	.
CC(=O)Nc1ccc(-c2ccnc3c2CC(C)(C(=O)NCc2ccc(N(C)C)cc2)O3)cc1 (centres undefined)	.	.	4	.	.	3	.	.
CCCOc1ccc2c(CC)cc(=O)oc2c1C	-13	-1	18	-1	0	35*	92*	80*
CCOc1ccccc1N1CCN(CC(=O)Nc2ccccc2C(=O)NC2CC2)CC1	4	.	-3	-1	.	4	.	.
COc1ccc(NC(=S)N2CCc3ccccc32)cc1OC	-12	3	3	-8	-2	1	.	.
c1ccc(-n2cc(CN3CCCC3)c(-c3ccc4c(c3)OCO4)n2)cc1	-6	4	-4	-4	-8	25	.	.
Cc1c(C)c2ccc(OCC(=O)N3CCOCC3)c(C)c2oc1=O	-1	0	8	-12	5	81*	0	-4
COc1cccc(NC(=O)CN(C)C(=O)c2cc(-c3ccc(C)o3)nc3ccccc23)c1	-9	.	6	3	-1	56*	37*	39*
CC(=O)OC(C(=O)NCc1ccc2c(c1)OCO2)c1ccccc1Cl (centres undefined)	-7	0	4	-16	-2	105*	120*	92*
N#Cc1cccnc1N1CCC(C(N)=O)CC1	4	1	9	3	0	30*	50*	38*
COc1ccc([C@@H]2CC(=O)[C@@H]3CN(S(=O)(=O)c4ccc(Cl)cc4)[C@H](c4ccc(C)cc4)C[C@@H]3N2S(=O)(=O)c2ccccc2)cc1	.	.	.	.	.	1	.	.
O=C(c1cccc(Cl)c1)N1CCN(c2ccc(N3CCOCC3)nn2)CC1	-5	-7	9	-13	0	24	.	.
CCNC(=S)Nc1cc2oc3ccccc3c2cc1OC	2	-2	7	84	1	31*	4	5
CCN1CCSc2ccc(C(=O)NCc3ccc(OC(C)C)cc3)cc21	8	0	15	-4	-2	42*	81*	56*
CCc1nnc(NC(=O)CSc2nnc(Cc3cc(=O)[nH]c(=O)[nH]3)n2-c2cccc(OC)c2)s1	2	0	3	-18	2	0	.	.
CCCCc1cc(=O)oc2c(C)c(OCC(=O)N3CCCC3)ccc12	-1	1	8	2	-3	24	.	.
CCCCC1OC23CCCCC2C(C#N)(C(=N)O3)C1(C#N)C#N (centres undefined)	3	-270	-11	-8	2	42*	-2	3
Cc1ccc(C(=O)OC(C(=O)O)C(OC(=O)c2ccc(C)cc2)C(=O)O)cc1 (centres undefined)	-9	.	-7	-2	5	-2	.	.
O=C1CC(N2CCOCC2)C(=O)N1c1cccc(Cl)c1 (centres undefined)	1	-4	1	2	-1	-1	.	.
